Test results taken from PubChem BioAssay AID1159580 (chemical genetic matrix, 2015).
Screen size: about 5,500 compounds; about 2,000 (36%) were called active. Not shown: some 18% with an inconclusive outcome. Rule as the data show it: active = normalized growth mostly below about 0.91 (no sharp cut-off); inconclusive = no clear call, values can overlap the other calls; inactive = mostly above about 0.92. The list shows a part of the results.

Experiment: chemical genetic growth profiling, strain panel (AID 1159580);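 also: tested at 20 µM; growth read once vehicle control cultures reached saturation at 30 °C; 1 = growth at the plate median or of vehicle wells; lower values mean less growth of the strain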
Conditions: growth OD

Measured: normalized growth

CC(=O)O[C@]1(C(C)=O)CCC2C3C[C@H](C)C4=CC(=O)CC[C@]4(C)C3CC[C@@]21C (stereo partly drawn)
active: S. cerevisiae deletion strains, locus YLL001W, strain dnm1, active compounds read low 0.894 | S. cerevisiae deletion strains, locus YLR221C, strain rsa3, active compounds read low 0.9 | S. cerevisiae deletion strains, locus YLR262C, strain YPT6 (second series), active compounds read low 0.815 | S. cerevisiae deletion strains, locus YLR320W, strain mms22, active compounds read low 0.875 | S. cerevisiae deletion strains, locus YLR418C, strain cdc73, active compounds read low 0.829 | S. cerevisiae deletion strains, locus YNL071W, strain lat1, active compounds read low 0.876
inactive: S. cerevisiae deletion strains, locus YJR075W, strain HOC1, active compounds read low 0.99 | S. cerevisiae deletion strains, locus YKL009W, strain mrt4, active compounds read low 0.973 | S. cerevisiae deletion strains, locus YKL068W, active compounds read low 0.971 | S. cerevisiae deletion strains, locus YKL085W, strain MDH1 (second series), active compounds read low 0.977 | S. cerevisiae deletion strains, locus YKL085W, strain MDH1, active compounds read low 0.977 | S. cerevisiae deletion strains, locus YKL160W, strain elf1, active compounds read low 0.911 | S. cerevisiae deletion strains, locus YKL190W, strain CNB1, active compounds read low 0.989 | S. cerevisiae deletion strains, locus YKR001C, strain vps1, active compounds read low 0.956 | S. cerevisiae deletion strains, locus YKR026C, strain gcn3, active compounds read low 0.981 | S. cerevisiae deletion strains, locus YKR091W, strain srl3, active compounds read low 0.959 | S. cerevisiae deletion strains, locus YLL026W, active compounds read low 0.976 | S. cerevisiae deletion strains, locus YLL041C, strain sdh2, active compounds read low 0.968 | S. cerevisiae deletion strains, locus YLR027C, strain aat2, active compounds read low 0.976 | S. cerevisiae deletion strains, locus YLR039C, strain RIC1, active compounds read low 1.05 | S. cerevisiae deletion strains, locus YLR058C, strain SHM2, active compounds read low 0.979 | S. cerevisiae deletion strains, locus YLR102C, strain apc9, active compounds read low 0.989 | S. cerevisiae deletion strains, locus YLR113W, strain HOG1, active compounds read low 0.965 | S. cerevisiae deletion strains, locus YLR258W, strain gsy2, active compounds read low 0.949 | S. cerevisiae deletion strains, locus YLR262C, strain YPT6, active compounds read low 0.957 | S. cerevisiae deletion strains, locus YLR268W, strain sec22, active compounds read low 0.977 | S. cerevisiae deletion strains, locus YLR330W, strain CHS5, active compounds read low 0.988 | S. cerevisiae deletion strains, locus YLR342W, strain FKS1 (second series), active compounds read low 0.984 | S. cerevisiae deletion strains, locus YLR342W, strain FKS1, active compounds read low 0.948 | S. cerevisiae deletion strains, locus YLR357W, strain rsc2, active compounds read low 0.939 | S. cerevisiae deletion strains, locus YLR370C, strain arc18, active compounds read low 0.925 | S. cerevisiae deletion strains, locus YLR371W, strain rom2, active compounds read low 0.985 | S. cerevisiae deletion strains, locus YLR384C, strain iki3, active compounds read low 0.977 | S. cerevisiae deletion strains, locus YML016C, strain PPZ1, active compounds read low 0.996 | S. cerevisiae deletion strains, locus YML032C, strain rad52, active compounds read low 0.984 | S. cerevisiae deletion strains, locus YML120C, strain ndi1, active compounds read low 0.916 | S. cerevisiae deletion strains, locus YML124C, strain tub3, active compounds read low 0.986 | S. cerevisiae deletion strains, locus YMR058W, strain fet3, active compounds read low 0.968 | S. cerevisiae deletion strains, locus YMR078C, strain ctf18, active compounds read low 0.97 | S. cerevisiae deletion strains, locus YMR125W, strain sto1, active compounds read low 0.947 | S. cerevisiae deletion strains, locus YMR129W, active compounds read low 0.972 | S. cerevisiae deletion strains, locus YMR205C, strain PFK2, active compounds read low 0.906 | S. cerevisiae deletion strains, locus YMR223W, strain ubp8, active compounds read low 0.917 | S. cerevisiae deletion strains, locus YMR231W, strain pep5, active compounds read low 0.978 | S. cerevisiae deletion strains, locus YMR263W, strain SAP30, active compounds read low 0.989 | S. cerevisiae deletion strains, locus YMR307W, strain GAS1, active compounds read low 0.992 | S. cerevisiae deletion strains, locus YNL067W, strain RPL9B, active compounds read low 0.993 | S. cerevisiae deletion strains, locus YNL153C, strain GIM3, active compounds read low 0.983 | S. cerevisiae deletion strains, locus YNL183C, strain NPR1, active compounds read low 0.951 | S. cerevisiae deletion strains, locus YNL209W, strain ssb2, active compounds read low 0.958 | S. cerevisiae deletion strains, locus YNL233W, strain BNI4, active compounds read low 0.989 | S. cerevisiae deletion strains, locus YNL248C, strain rpa49, active compounds read low 0.955 | S. cerevisiae deletion strains, locus YNL250W, strain rad50, active compounds read low 0.986 | S. cerevisiae deletion strains, locus YNL271C, strain bni1, active compounds read low 0.969 | S. cerevisiae deletion strains, locus YNL298W, strain CLA4, active compounds read low 0.953 | S. cerevisiae deletion strains, locus YNL307C, strain MCK1, active compounds read low 0.914 | S. cerevisiae deletion strains, locus YNL322C, strain KRE1 (second series), active compounds read low 0.962 | S. cerevisiae deletion strains, locus YNR049C, strain mso1, active compounds read low 0.974 | S. cerevisiae deletion strains, locus YNR052C, strain pop2, active compounds read low 0.994 | S. cerevisiae deletion strains, locus YOL012C, strain htz1 1.07 | S. cerevisiae deletion strains, locus YOL147C, strain pex11, active compounds read low 0.983 | S. cerevisiae deletion strains, locus YOR001W, strain rrp6, active compounds read low 1.01 | S. cerevisiae deletion strains, locus YOR061W, strain CKA2, active compounds read low 0.987 | S. cerevisiae deletion strains, locus YOR069W, strain VPS5, active compounds read low 0.984 | S. cerevisiae deletion strains, locus YOR070C, strain gyp1, active compounds read low 0.967 | S. cerevisiae deletion strains, locus YOR080W, strain dia2, active compounds read low 0.97 | S. cerevisiae deletion strains, locus YOR083W, strain WHI5, active compounds read low 0.927 | S. cerevisiae deletion strains, locus YOR106W, strain vam3, active compounds read low 0.95 | S. cerevisiae deletion strains, locus YOR136W, strain idh2, active compounds read low 1 | S. cerevisiae deletion strains, locus YOR144C, strain elg1, active compounds read low 0.997 | S. cerevisiae deletion strains, locus YOR184W, strain ser1, active compounds read low 0.875 | S. cerevisiae deletion strains, locus YOR231W, strain MKK1, active compounds read low 0.998 | S. cerevisiae deletion strains, locus YOR265W, strain rbl2, active compounds read low 0.986 | S. cerevisiae deletion strains, locus YOR270C, strain vph1, active compounds read low 0.867 | S. cerevisiae deletion strains, locus YOR290C, strain snf2, active compounds read low 0.873 | S. cerevisiae deletion strains, locus YOR316C, strain cot1, active compounds read low 0.986 | S. cerevisiae deletion strains, locus YPL051W, strain arl3, active compounds read low 0.937 | S. cerevisiae deletion strains, locus YPL055C, strain LGE1, active compounds read low 0.963 | S. cerevisiae deletion strains, locus YPL078C, strain atp4, active compounds read low 0.939 | S. cerevisiae deletion strains, locus YPL106C, strain sse1, active compounds read low 0.991 | S. cerevisiae deletion strains, locus YPL240C, strain hsp82, active compounds read low 0.967 | S. cerevisiae deletion strains, locus YPL256C, strain CLN2, active compounds read low 1 | S. cerevisiae deletion strains, locus YPR119W, strain clb2, active compounds read low 0.986 | S. cerevisiae deletion strains, locus YPR141C, strain kar3, active compounds read low 0.954 | S. cerevisiae deletion strains, locus YPR163C, strain tif3, active compounds read low 0.982 | S. cerevisiae deletion strains, locus YPR167C, strain met16, active compounds read low 0.982 | S. cerevisiae deletion strains, strain wtn01, active compounds read low 0.955 | S. cerevisiae strains, strain wild type, active compounds read low 0.991
